Experimental findings from PubChem BioAssay (NCATS) are described below.

Assay [1] in a line: AP1 Signaling Pathway (AID 357).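 Further: ME-180 reporter cells stimulated with EGF at its EC50 level; on the % scale 0 is the no-effect control and ±100 the full control effect.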 To be noted: ME-180 AP-1-bla reporter, EGF-induced, beta-lactamase ratio, 5 h; at 7.69 µM (top of the series) unless noted. A digest of the protocol: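 Modulation of EGF-driven AP-1 transcription was assessed with a beta-lactamase reporter in ME-180 cells. Compound and EC50 EGF were co-incubated 5 hours at 37 °C before 2.5-hour CCF4 loading at room temperature and dual-emission reading.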

In assay [2] the target is Cytochrome P450 1A2 (Homo sapiens) (UniProt P05177). The assay can be described thus: p450-cyp1a2 (AID 410; calls by dose curve; further: potency means the concentration at half of the fitted maximal effect;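 on activity change, negative = inhibition: -100% = full effect of reference inhibitor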). A digest of the protocol:
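20nM CYP1A2, 100uM Luciferin-ME (=Km), 100mM KPO4; cpd 10 min RT; +NADPH regen, 60 min RT; stop/detect 20 min; luminescence. Normalized to furafylline 57 uM = full inhibition.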

Assay [3] in a line: NFAT Signaling Pathway (AID 444).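 Further: carbachol stimulus at about its EC50 of 1 µM final; on the % scale 0 is the no-effect control and ±100 the full control effect.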 Conditions: Jurkat NFAT-bla M1, carbachol, beta-lactamase ratio, 5 h; at 7.69 µM (top of the series) unless noted. A digest of the protocol:
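Read-out: CCF4 FRET ratio (460 nm/530 nm) after 1 h RT dye loading, used for %activity and AC50 from titration series. Cells: Jurkat NFAT-β-lactamase/M1 line, treated with compound plus 1 uM carbachol for 5 h, 37 °C.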

Assay [4] can be described thus: Stat Signaling Pathway (AID 446).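 Further: ME-180 cervical cancer cells given 40 pM IL-6 alongside compound; SIE-controlled beta-lactamase reporter measured as 460/530 nm FRET emission ratio; on the % scale 0 is the no-effect control and ±100 the full control effect.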 To be noted: ME-180 (cervical carcinoma) SIE beta-lactamase reporter, IL-6 stimulated, 5 h; at 7.69 µM (top of the series) unless noted. Summed up: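 Compound effects on IL-6-induced STAT reporter activity were measured in ME-180 cells. After overnight culture, cells were co-treated with 40 pM IL-6 for 5 hrs before beta-lactamase substrate loading at room temperature.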

The target of assay [5] is Glucocorticoid receptor (Homo sapiens) (UniProt P04150). The assay can be described thus: GR-GFP Redistribution (AID 450;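 active means compounds whose dose series gives a full or clear partial fitted curve of increased nuclear translocation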; further: potency means the concentration at half of the fitted maximal effect). Conditions: U2OS GR-GFP nuclear translocation, laser cytometry, 2 h.
The target is the same in assay [6]. Briefly: GR-EFC Redistribution (AID 451; calls by dose curve; further: potency means the concentration at half of the fitted maximal effect). To be noted: CHO-K1 GR-EFC translocation, beta-gal luminescence, 2 h. Summed up: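 Translocation of GR-ED fusion to nuclear EA restores b-gal, read by luminescence after 1 h room-temperature detection. Engineered CHO-K1 biosensor cells, 1,000/well, exposed 2 h at 37 C to titrations up to 46 uM final.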
The target of assay [7] is Mitogen-activated protein kinase 10 (Mus musculus) (UniProt Q61831). The assay can be described thus: JNK3 AlphaScreen Assay (AID 530).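 Further: kinase came from lysate of stimulated human HepG2 cells; signal reports phosphorylation of biotinylated GST-cJun 1-79 at Ser73 with 10 µM ATP; on the % scale 0 is the no-effect control and ±100 the full control effect.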 Summed up: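 Kinase buffer: 20 mM Tris-HCl pH 7.6, 10 mM MgCl2, 1 mM DTT, 0.1 mM Na3VO4, 0.01% Tween-20; ATP 10 uM. Substrate biotin-GST-cJun(1-79), enzyme from activated HepG2 lysates. Detection by Ser73 phospho-antibody AlphaScreen.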
In general terms: Bead proximity is the source of the signal in Alpha formats.

Assay [8] addresses Cytochrome P450 3A4 (Homo sapiens) (UniProt P08684). The assay can be described thus: qHTS Assay for Activators of Cytochrome P450 3A4 (AID 885; active means well fitted curve in the direction sought with a large enough effect; an effect the other way counts as inactive or inconclusive; further: nearly all actives have a fitted effect of over 65% in size; further: potency means the concentration at half of the fitted maximal effect). Summed up: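 CYP3A4 activity: Luciferin-PPXE O-dealkylation, 25uM substrate, 200mM KPO4, RT throughout. Read-out is luciferase luminescence; higher values reflect activation.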
A general note: Quantitative high-throughput screening tests each substance at several concentrations.

Assay [9] has as its target Cytochrome P450 2D6 (Homo sapiens) (UniProt P10635). Briefly: qHTS Assay for Inhibitors and Substrates of Cytochrome P450 2D6 (AID 891; active means well fitted curve in the direction sought with a large enough effect; an effect the other way counts as inactive or inconclusive; further: nearly all actives have a fitted effect of over 60% in size; further: potency means the concentration at half of the fitted maximal effect). Summed up:
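Luminescent read-out of luciferin formed by 5 nM human CYP2D6 demethylating 30 uM Luciferin-ME EGE (Km level) over 60 min at room temperature after NADPH regeneration addition. Data normalized to full inhibition by 1.43 uM quinidine.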

For assay [10], the target named is Cytochrome P450 2C19 (Homo sapiens) (UniProt P33261). Briefly: qHTS Assay for Inhibitors and Substrates of Cytochrome P450 2C19 (AID 899; active means well fitted curve in the direction sought with a large enough effect; an effect the other way counts as inactive or inconclusive; further: nearly all actives have a fitted effect of over 60% in size; further: potency means the concentration at half of the fitted maximal effect). A digest of the protocol:
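5nM enzyme + 10uM Luciferin-H EGE (=KM), 50mM KPO4; cpd pin-transferred, 10 min 37C; NADPH regen, 60 min 37C; stopped w/ luciferin detection reagent, 20 min; luminescence. Normalized to 57uM ketoconazole (AC100).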

In assay [11] the target is 3',5'-cyclic-AMP phosphodiesterase 4B (Homo sapiens) (UniProt Q07343). The assay can be described thus: qHTS Assay for Inhibitors of PDE-IV (AID 607; active means well fitted activation curve with a large enough effect in the main read-out, with a control signal flat, not every such curve was filed as active; further: % of control where 0% means no effect). A digest of the protocol: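 ACTOne HEK293 cells carry a modified cAMP-gated CNG channel and express endogenous PDE4; plated 1000 cells/well, compounds up to 22.9 uM final. Membrane-potential dye fluorescence (ex 535/em 590) was read; parental cells received 10 uM forskolin + 100 uM RO 20-1724.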

The nature of assay [12]: qHTS Assay for Identification of Small Molecule Antagonists for NFkB Signaling Pathway (AID 895; active means well fitted inhibition curve with a large enough effect in the signal ratio, with a control signal flat, not every such curve was filed as active; the % refers to the signal ratio; further: potency means the concentration at half of the fitted maximal effect). A digest of the protocol:
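Beta-lactamase reporter read-out (460 and 530 nm emission ratio, 405 nm excitation, 2 hrs substrate loading RT) after 5 hr stimulation with 10 pM TNF alpha in compound-treated NFkB-bla ME-180 cells in low-serum medium.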

Assay [13] can be described thus: qHTS Assay for Identification of Small Molecule Agonists for Thrombopoietin (TPO) Signaling Pathway (AID 917; active means well fitted curve in the direction sought with a large enough effect; an effect the other way counts as inactive or inconclusive; further: on the % scale 0 is the no-effect control and ±100 the full control effect). Summed up: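 First, Ba/F3 cells with human TPO receptor were held overnight without IL-3. Next, compounds and TPO (26 pM final) were added. After 24 hrs at 37 C, luciferase detection reagent was added and luminescence measured following 10 min at room temperature.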

Assay [14] deals with Muscarinic acetylcholine receptor M1 (Rattus norvegicus) (UniProt P08482). The assay can be described thus: qHTS Assay for Antagonists of Acetylcholine Muscarinic M1 Receptor: Kinetic Measurement of Intracellular Calcium Response (AID 943; active means well fitted curve in the direction sought with a large enough effect; an effect the other way counts as inactive or inconclusive; further: nearly all actives have a fitted effect of over 75% in size). A digest of the protocol: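 Read-out: peak over basal Fluo-4 fluorescence, kinetic at 1 Hz for 4 min after EC80 carbachol (100 nM final). Rat M1-CHO cells, dye loaded 1 h at 37C, compound added 10 min before agonist.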

The target is the same in assay [15]. Briefly: qHTS Assay for Antagonists of Acetylcholine Muscarinic M1 Receptor: Measurement of IP-One Response (AID 944; active means well fitted curve in the direction sought with a large enough effect; an effect the other way counts as inactive or inconclusive; further: nearly all actives have a fitted effect of over 75% in size). A digest of the protocol: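 Read-out: HTRF competition between d2-IP1 and Eu-cryptate anti-IP1 antibody, emission 620 and 665 nm. Stimulus was carbachol, EC80 (200 nM), for 30 min in M1-CHO cells (rat receptor), after 10 min compound pre-treatment.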

For assay [16], the target named is Pyruvate kinase (Leishmania mexicana) (UniProt Q27686). The assay can be described thus: qHTS Validation Assay for Inhibitors of Leishmania Mexicana Pyruvate Kinase (AID 945; active means well fitted curve in the direction sought with a large enough effect; an effect the other way counts as inactive or inconclusive;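 further: 0% = DMSO only neutral control wells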). A digest of the protocol:
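Purified LmPYK (E451W mutant, 0.2 nM) was incubated 1 h at room temperature with 0.5 mM PEP and 0.1 mM ADP in 50 mM imidazole pH 7.2, 50 mM KCl, 7 mM MgCl2; ATP formed was read by PKLight luminescence, normalized to DMSO wells.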

Assay [17] deals with Pyruvate kinase PKM (Homo sapiens) (UniProt P14618). The assay can be described thus: qHTS Assay for Activators of Human Muscle Pyruvate Kinase (AID 954; active means well fitted curve in the direction sought with a large enough effect, not every such curve was filed as active;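 further: 0% = uninhibited enzyme and -100% = no enzyme or full thiadiazolimine inhibition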). A digest of the protocol:
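A coupled luminescent readout tracked ATP made from ADP by purified PKM2. Final conditions included 0.1 nM enzyme, PEP and ADP at 0.5 and 0.1 mM, pH 7.2 imidazole buffer with BSA, and a one-hour room-temperature reaction.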

Assay [18] addresses Alpha-galactosidase A (Homo sapiens) (UniProt P06280). The assay can be described thus: Counterscreen for Glucocerebrosidase Inhibitors: qHTS Assay for Human alpha-Galactosidase at pH 4.5 (AID 992; active means well fitted curve in the direction sought with a large enough effect; an effect the other way counts as inactive or inconclusive; further: 0% is about no effect). Summed up: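 Citrate buffer pH 4.5, Tween-20 0.005%. Enzyme 2 nM, substrate 80 uM, 20 min RT. Stop pH 10. Fluorescence Ex 365/Em 440. AC50 by Hill fit.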
For orientation: Counterscreens check selectivity or assay interference.

Assay [19] has as its target alpha-glucosidase (Oryza sativa, rice) (UniProt Q653V4). The assay can be described thus: Counterscreen for Glucocerebrosidase Inhibitors: qHTS Assay for Rice alpha-Glucosidase at pH 5.0 (AID 997; active means well fitted curve in the direction sought with a large enough effect; an effect the other way counts as inactive or inconclusive;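 further: 0% = full activity with enzyme and -100% = basal without enzyme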). Summed up:
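Endpoint fluorogenic assay at pH 5.0: compounds (0.7 nM to 77 uM) titrated against 4 nM rice enzyme and 400 uM 4-MU-alpha-glucoside for 20 min at room temperature; NaOH/glycine stop, read ex 365/em 440 nm, Hill-fitted AC50.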

SMILES strings stand for the structures. Unmarked numbers belong to inactive results. Inconclusive results are not listed. Active and inactive are the calls of the source. Unless noted, the call rests on the fitted dose curve; in most records, active means well fitted curve in either direction with a large enough effect (not every such curve was filed as active); inconclusive means small, poorly fitted or top-dose-only effect, or another doubt; inactive means flat fitted curve, though single readings scatter. Some results are limits rather than exact numbers.

Chain of Alpha-galactosidase A (Homo sapiens) (P06280 whole entry, looked up): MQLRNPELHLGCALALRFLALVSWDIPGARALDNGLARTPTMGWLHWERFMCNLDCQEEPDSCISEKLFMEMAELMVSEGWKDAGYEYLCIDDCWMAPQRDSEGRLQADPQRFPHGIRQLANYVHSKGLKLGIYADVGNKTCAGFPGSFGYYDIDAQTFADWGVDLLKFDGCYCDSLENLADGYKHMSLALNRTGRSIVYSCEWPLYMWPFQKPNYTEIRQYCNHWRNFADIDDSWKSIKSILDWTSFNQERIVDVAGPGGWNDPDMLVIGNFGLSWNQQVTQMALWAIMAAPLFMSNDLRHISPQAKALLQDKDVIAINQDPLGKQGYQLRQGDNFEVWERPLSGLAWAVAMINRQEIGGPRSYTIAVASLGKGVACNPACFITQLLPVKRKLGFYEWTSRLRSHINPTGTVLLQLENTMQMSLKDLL
Chain of Pyruvate kinase (Leishmania mexicana) (Q27686 2-499 E452W): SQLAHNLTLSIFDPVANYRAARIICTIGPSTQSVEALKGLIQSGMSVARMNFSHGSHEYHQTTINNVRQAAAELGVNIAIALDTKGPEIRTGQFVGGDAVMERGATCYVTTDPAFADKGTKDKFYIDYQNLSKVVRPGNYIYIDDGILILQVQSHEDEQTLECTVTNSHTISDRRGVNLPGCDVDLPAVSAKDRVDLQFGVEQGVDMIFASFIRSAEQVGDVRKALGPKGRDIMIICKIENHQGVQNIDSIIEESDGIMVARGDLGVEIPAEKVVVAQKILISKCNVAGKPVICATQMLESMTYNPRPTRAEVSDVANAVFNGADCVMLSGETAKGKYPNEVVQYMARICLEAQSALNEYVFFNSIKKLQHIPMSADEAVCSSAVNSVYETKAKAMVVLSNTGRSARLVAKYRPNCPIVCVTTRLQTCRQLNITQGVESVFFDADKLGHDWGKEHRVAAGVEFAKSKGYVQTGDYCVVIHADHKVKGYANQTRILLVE
Chain of Glucocorticoid receptor (Homo sapiens) (P04150 whole entry, looked up, the tested form may be a part): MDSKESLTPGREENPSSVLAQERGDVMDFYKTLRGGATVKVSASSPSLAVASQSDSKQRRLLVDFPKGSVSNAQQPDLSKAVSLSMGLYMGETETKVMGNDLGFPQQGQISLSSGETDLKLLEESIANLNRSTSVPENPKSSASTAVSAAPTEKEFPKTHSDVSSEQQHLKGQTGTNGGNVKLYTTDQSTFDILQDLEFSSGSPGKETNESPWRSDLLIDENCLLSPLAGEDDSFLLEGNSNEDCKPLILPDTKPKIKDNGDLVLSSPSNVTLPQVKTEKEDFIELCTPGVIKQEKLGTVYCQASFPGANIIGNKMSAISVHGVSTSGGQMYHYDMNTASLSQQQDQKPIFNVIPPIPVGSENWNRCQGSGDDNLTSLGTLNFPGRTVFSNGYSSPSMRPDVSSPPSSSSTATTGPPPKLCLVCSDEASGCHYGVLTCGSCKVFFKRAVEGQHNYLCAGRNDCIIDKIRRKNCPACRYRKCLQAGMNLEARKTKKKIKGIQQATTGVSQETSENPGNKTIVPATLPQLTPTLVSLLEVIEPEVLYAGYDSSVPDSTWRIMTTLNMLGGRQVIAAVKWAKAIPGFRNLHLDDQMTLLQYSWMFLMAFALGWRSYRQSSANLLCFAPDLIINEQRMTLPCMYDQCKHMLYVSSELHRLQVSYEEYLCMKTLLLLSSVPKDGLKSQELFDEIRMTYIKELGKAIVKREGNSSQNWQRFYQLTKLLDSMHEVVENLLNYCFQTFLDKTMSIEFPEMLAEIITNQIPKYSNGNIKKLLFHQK
Chain of Cytochrome P450 1A2 (Homo sapiens) (P05177 whole entry, looked up): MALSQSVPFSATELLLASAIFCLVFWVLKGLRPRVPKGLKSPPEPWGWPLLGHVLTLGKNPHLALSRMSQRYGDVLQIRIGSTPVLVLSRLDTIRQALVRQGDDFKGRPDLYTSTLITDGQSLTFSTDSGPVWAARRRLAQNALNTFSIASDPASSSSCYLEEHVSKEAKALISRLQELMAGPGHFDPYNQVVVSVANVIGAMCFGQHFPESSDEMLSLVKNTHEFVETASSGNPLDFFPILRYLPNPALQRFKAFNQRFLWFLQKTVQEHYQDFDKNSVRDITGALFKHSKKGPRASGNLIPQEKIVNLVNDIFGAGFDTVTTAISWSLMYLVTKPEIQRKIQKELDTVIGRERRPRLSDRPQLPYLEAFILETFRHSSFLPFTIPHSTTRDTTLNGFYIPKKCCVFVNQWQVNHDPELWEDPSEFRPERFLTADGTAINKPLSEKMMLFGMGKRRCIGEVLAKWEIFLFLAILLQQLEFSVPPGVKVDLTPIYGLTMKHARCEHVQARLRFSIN
Chain of Cytochrome P450 3A4 (Homo sapiens) (P08684 whole entry, looked up): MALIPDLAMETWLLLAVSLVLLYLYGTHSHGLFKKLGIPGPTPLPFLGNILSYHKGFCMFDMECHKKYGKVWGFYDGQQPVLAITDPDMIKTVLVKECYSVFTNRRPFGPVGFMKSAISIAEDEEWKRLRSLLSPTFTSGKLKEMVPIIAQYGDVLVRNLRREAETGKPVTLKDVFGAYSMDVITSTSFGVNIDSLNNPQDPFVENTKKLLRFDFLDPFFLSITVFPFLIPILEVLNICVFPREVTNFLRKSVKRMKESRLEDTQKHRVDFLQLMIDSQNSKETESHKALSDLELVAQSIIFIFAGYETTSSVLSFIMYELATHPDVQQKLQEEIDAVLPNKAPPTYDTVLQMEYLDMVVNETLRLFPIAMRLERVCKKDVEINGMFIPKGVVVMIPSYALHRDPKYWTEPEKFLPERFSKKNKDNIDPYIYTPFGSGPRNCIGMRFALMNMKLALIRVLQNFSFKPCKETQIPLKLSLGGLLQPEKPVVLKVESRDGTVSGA
Chain of Muscarinic acetylcholine receptor M1 (Rattus norvegicus) (P08482 whole entry, looked up): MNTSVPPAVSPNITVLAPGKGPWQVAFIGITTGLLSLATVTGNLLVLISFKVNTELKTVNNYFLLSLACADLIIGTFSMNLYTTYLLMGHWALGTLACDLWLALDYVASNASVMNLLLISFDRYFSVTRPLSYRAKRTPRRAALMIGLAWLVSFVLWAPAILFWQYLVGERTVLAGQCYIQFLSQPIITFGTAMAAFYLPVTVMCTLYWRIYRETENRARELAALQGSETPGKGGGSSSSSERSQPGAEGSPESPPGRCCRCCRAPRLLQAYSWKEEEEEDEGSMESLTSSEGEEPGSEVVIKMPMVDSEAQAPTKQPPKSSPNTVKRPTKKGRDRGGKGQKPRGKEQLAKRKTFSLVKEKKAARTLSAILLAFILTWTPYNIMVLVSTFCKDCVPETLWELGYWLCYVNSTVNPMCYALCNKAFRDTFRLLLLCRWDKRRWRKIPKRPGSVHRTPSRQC
Chain of 3',5'-cyclic-AMP phosphodiesterase 4B (Homo sapiens) (Q07343 whole entry, looked up): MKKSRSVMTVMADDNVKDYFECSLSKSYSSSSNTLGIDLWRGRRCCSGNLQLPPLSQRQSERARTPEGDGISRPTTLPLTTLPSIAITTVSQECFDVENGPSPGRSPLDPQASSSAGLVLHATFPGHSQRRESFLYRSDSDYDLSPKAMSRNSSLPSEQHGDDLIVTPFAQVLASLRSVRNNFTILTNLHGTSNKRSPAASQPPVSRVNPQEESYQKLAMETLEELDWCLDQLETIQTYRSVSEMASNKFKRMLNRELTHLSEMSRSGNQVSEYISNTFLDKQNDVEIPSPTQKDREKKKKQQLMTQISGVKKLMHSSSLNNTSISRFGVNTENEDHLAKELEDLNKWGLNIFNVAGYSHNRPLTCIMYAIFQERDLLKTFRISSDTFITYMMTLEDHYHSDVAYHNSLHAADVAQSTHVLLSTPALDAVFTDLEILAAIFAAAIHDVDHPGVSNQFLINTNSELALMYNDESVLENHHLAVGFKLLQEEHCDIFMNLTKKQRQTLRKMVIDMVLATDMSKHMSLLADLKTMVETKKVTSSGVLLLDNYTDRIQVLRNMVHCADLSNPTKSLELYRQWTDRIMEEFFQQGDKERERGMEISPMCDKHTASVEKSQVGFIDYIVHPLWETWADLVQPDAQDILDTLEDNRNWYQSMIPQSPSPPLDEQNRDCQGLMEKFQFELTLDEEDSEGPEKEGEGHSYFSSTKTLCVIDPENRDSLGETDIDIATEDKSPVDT
Chain of Pyruvate kinase PKM (Homo sapiens) (P14618 whole entry, looked up): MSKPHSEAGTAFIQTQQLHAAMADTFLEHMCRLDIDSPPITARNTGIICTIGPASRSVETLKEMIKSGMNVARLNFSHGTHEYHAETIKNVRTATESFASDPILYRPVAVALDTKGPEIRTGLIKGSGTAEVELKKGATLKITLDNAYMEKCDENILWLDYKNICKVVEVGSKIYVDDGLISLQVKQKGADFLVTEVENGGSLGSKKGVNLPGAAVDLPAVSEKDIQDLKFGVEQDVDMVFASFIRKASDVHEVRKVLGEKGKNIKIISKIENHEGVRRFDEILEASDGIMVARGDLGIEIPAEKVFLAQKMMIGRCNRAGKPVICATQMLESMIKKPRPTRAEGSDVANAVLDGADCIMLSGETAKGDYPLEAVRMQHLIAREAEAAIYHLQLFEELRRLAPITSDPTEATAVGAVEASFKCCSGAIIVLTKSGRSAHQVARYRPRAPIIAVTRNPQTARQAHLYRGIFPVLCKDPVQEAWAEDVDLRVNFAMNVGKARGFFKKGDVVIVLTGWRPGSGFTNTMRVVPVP
Chain of Cytochrome P450 2C19 (Homo sapiens) (P33261 whole entry, looked up): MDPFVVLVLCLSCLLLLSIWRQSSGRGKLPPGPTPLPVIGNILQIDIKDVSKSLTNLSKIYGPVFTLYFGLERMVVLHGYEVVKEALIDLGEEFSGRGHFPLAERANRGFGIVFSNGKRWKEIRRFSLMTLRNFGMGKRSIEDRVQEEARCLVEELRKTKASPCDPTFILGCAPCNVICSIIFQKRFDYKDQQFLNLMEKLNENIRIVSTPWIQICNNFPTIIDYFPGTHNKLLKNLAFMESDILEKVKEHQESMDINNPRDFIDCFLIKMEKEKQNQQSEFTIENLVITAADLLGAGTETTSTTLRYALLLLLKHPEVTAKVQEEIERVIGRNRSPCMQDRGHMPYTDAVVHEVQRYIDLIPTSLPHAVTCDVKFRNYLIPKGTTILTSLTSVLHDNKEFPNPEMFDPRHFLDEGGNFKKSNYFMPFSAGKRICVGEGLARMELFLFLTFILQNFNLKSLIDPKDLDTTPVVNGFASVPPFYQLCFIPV

Turning to `CCNc1ncc2nc(CCc3ccccc3)c(=O)n(C)c2n1`, the activity change, negative = inhibition in assay [1] is -11.6%; in assay [3], -7.02%. Moreover, the Potency in [2] was 2.51 µM (active); in assay [5] it was above 9.22 µM; in assay [6] it was above 46 µM; in assay [9], 1.58 µM (active); in assay [10], 2.51 µM (active). The activity, negative = inhibition in assay [4] is -0.83%. The Potency result in assay [7] and in [8] was “inactive” each time.
As to `CNC(=O)[C@@H]1O[C@@H](n2cnc3c(NCc4ccc(N)cc4)ncnc32)[C@@H](O)[C@H]1O`, the results for the activity change, negative = inhibition in assay [1] and in assay [3] were -7.83% [at 38 µM] and 4.77% [at 38 µM], respectively. Further, the Potency result in assay [2], in assay [7], in assay [11], in [8], in assay [14] and in assay [15] was “inactive” throughout. Also, in [19], the Potency result was “inactive”. For the same molecule, the activity, negative = inhibition in assay [4] is -2.42% [at 38 µM]. The Potency was above 46 µM in assay [5], above 46 µM in assay [6] and 12.6 µM (active) in [12]. Also, the molecule was called inactive in assay [13], in [16], in assay [17] and in assay [18].
On to `COc1ccc2c(c1)CCC1C2CC[C@]2(C)[C@H](NCCCCCCN3C(=O)C=CC3=O)CC[C@@H]12` (some centres not stated), for which the values for the activity change, negative = inhibition in assay [1] and in assay [3] were -7.36% [at 38 µM] and 12.6% [at 38 µM], respectively. The Potency entry in [2], in [7], in assay [11] and in assay [19] was “inactive” throughout. For the same molecule, in assay [4], the activity, negative = inhibition was 1% [at 38 µM]. Also, the Potency in [5] and in assay [6] was above 46 µM throughout. The molecule was classed as inactive in assay [16], in [17] and in assay [18].
As for `COc1cc(OC)cc([C@H](CNc2ncnc3c2ncn3[C@@H]2O[C@@H](CO)[C@H](O)[C@@H]2O)c2ccccc2C)c1`, the activity change, negative = inhibition in assay [1] is -6.78% [at 38 µM]; in assay [3] it was 19.3% [at 38 µM]. The Potency entry in [2], in [7], in assay [11] and in assay [10] was “inactive” each time. Moreover, the activity, negative = inhibition in [4] is 3.32% [at 38 µM]. Further, the Potency in [5] and in assay [6] was above 46 µM in each case.
As for `NC(N)=Nc1nc2ccc([N+](=O)[O-])cc2[nH]1`, the values for the activity change, negative = inhibition in [1] and in [3] were 0.0978% and 0.0962%, respectively. Also, the Potency in assay [2] was 3.16 µM (active); in [5], above 46 µM; in assay [6] it was above 9.22 µM; in [8], 3.16 µM (active). For the same molecule, in [4], the activity, negative = inhibition was 9.75%. Moreover, the Potency entry in assay [7] and in [11] was “inactive” each time.
For `C#C[C@H](N)CCC(=O)O`, the values for the activity change, negative = inhibition in assay [1] and in [3] were 2.59% [at 38 µM] and -4.34% [at 38 µM], respectively. Further, the Potency result in assay [2], in assay [7], in assay [11], in assay [9], in assay [14] and in assay [19] was “inactive” throughout. In addition, in [4], the activity, negative = inhibition was 1.65% [at 38 µM]. In addition, the Potency in [5] and in assay [6] was above 46 µM each time. The molecule was classed as inactive in [13], in assay [16], in assay [17] and in assay [18].
